This is one part of the list. Results filed as inconclusive are left out. Active and inactive are the calls of the source. Calls follow the shape of the dose curve; as a rule, active = well fitted inhibition curve with a large enough effect; inconclusive = small, poorly fitted or top-dose-only effect; inactive = no such curve, though single readings can be large or run the other way.

These results are taken from PubChem BioAssay AID720575 (National Center for Advancing Translational Sciences (NCATS), 2013).
Also: nearly all actives have a fitted effect of over 80% in size.

The assay in a line: qHTS Assay for Inhibitors of Hepatitis C Virus (HCV): Confirmation Assay for Cherry-picked Compounds. The following applies: HCVcc-Cre infectious virus cell assay, luciferase, inhibition. The source says:
Hepatitis C virus (HCV) infects about 200 million people in the world. Many infected people progress to chronic liver disease including cirrhosis with a risk of developing liver cancer. To date, there is no effective vaccine for hepatitis C. Current therapy based on interferon is only effective in about half of the patients and is associated with significant adverse effects. The fraction of people with HCV who can complete a successful treatment is estimated to be no more than 10 percent. Recent development of direct-acting antivirals against HCV, such as protease and polymerase inhibitors, is promising but still requires combination with peginterferon and ribavirin for maximal efficacy. In addition, these agents are associated with high rate of resistance and many have significant side effects. Due to the lack of a culture system for infectious HCV, the search for new HCV drugs has been greatly hampered. […] High-throughput screening (HTS) with an infectious HCV system would cover the complete spectrum of potentially druggable targets in all stages of HCV lifecycle, and would have more biological relevance than other cell-based assays. Moreover, targeting several key processes in the viral life cycle may not only increase antiviral efficacy; more importantly, it may also reduce the capacity of the virus to develop resistance to the compound.
The goal of this project is to identify novel HCV inhibitors as new therapies for hepatitis C, using a highly sensitive and specific assay platform based on a HCV infectious cell culture system established in the laboratory and adapted for high-throughput HCV drug screen. The data herein is the result of the confirmation assay against the cherry picked compounds. Decrease in the confirmatory assay signal, indicative of the HCV inhibition is the desired outcome for this assay.
NIH Chemical Genomics Center [NCGC]
NIH Molecular Libraries Probe Centers Network [MLPCN]
Assay Submitter (PI): Jake Liang, NIDDK
Cells were plated in a 1536-wel tissue culture grade plates at a final concentration of 1,000 cells/well (3 uL volume). The assay plate was culture for 4 h. Then 23 nL of compounds from the library collection was added to each well followed by 2.5 µL of HCVcc-Cre virus (~ 0.5 moi). The plates were further cultured for 44 hr at 37C. A volume of 4.5 uL luciferase substrates was added to each well and the plates were incubated at room temperature for 15 min. The luciferase activity was read for 15 sec using the PerkinElmenr ViewLux plate reader.
In general terms: In qHTS, concentration-response curves come from the screen itself.
Turning to `CCC(C(=O)OCC(=O)Nc1ccc(C(=O)Nc2ccc(OC)cc2)cc1)c1ccccc1` (stereo unspecified), the Potency is 8.87 µM (active).

In the case of `CCCc1nc2ccccc2c(C(=O)OCc2nnc(-c3cc(OC)c(OC)c(OC)c3)o2)c1CC`, the Potency is 14.1 µM (active).

Regarding `COCCCn1c(SCc2cccc(OC)c2)nc2cc(OC)c(OC)cc2c1=N`, the Potency is 14.1 µM (active).

`CC(C)(C)Nc1nc(-c2ccccn2)nc2ccccc12`: the Potency is 1.99 µM (active).

In the case of `COc1ccc(NC(=O)c2sc(N3CCOCC3)nc2-c2ccccc2)c(OC)c1`, the Potency was 14.1 µM (active).

`COc1ccc(OCCNC(=O)c2cc(C3CC3)nc3c2cnn3C(C)C)cc1`: the Potency was 0.353 µM (active).

As for `Cc1ccc(C)c(NC(=S)NNC(=S)Nc2ccc(C(C)C)cc2)c1`, the Potency was 22.3 µM (active).

For `CN(C)c1nc(N)nc(CSc2nnnn2-c2cccc3ccccc23)n1`, the Potency was 5.6 µM (active).

As for `Cc1cc(-c2cccs2)nc(-n2cccc2)n1`, the Potency was 9.95 µM (active).

`N#C/C(=C1\CCCN1)c1nc(-c2ccccc2)cs1`: the Potency is 14.1 µM (active).

Take `Cc1ccc(C)c(N2CCN(C(=O)CCCCCn3c(=S)[nH]c4ccc(N5CCOCC5)cc4c3=O)CC2)c1`: the Potency is 2.8 µM (active).

For `Cc1c(-c2cccc(Cl)c2)nc2ccccc2c1C(=O)OCC(=O)N(C)C1CCS(=O)(=O)C1` (stereo unspecified), the Potency was 14.1 µM (active).

As for `CC(C)(C)c1ccc(Oc2ccc(N)cc2)cc1`, the Potency is 2.8 µM (active).

With `CCCOc1ccc(C(=O)C(CCC(CNCC)C(=O)c2ccc(OCCC)cc2)CNCC)cc1` (stereo unspecified), the Potency was 7.05 µM (active).

`COc1ccc(Cl)cc1NC(=O)c1oc(C)nc1C`: the Potency is 12.5 µM (active).

Regarding `COc1ccc(C(C(=O)NC2CCCCC2)N(C(=O)CCl)c2ccccc2Cl)cc1` (stereo unspecified), the Potency is 3.15 µM (active).
